Rows were chosen to be rich in hits. Some 7.1% of all compounds tested hit in one or more screens of this group.
IL1B secr inh – blocks inflammasome-driven IL-1 beta release | THP-1 LPS/ATP IL-1B secretion, AlphaLISA, 16 h; stronger effect = lower value | activity change, % at 57.5 µM | 4.7% of 360,000 active | AID 743279; in the data active means activity change below about -50%; inconclusive means mostly about -30% to -49%
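THP-1 cells pretreated 1 hr with compounds (up to 57.5 uM final), then stimulated with LPS (250 ng/mL final) plus ATP (1.25 mM final); secreted IL-1B measured by AlphaLISA after 16 hr, decreased signal indicating inhibition.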
S2 tox – reduces viability in counter-screen for ATXN expression inhibitors; Potency, µM (highest dose often 56.7 µM), actives largely listed as cytotoxic; 0.49% of 400,000 active; S2 cells (HEK-293 line with an ATXN2-luciferase reporter) viability, CellTiter-Fluor protease fluorescence, 24 h; further: nearly all actives have a fitted effect of over 40% in size
MCF10A rereplic – DNA re-replication induction in MCF 10a cells. MCF 10A DNA re-replication, Hoechst nuclear intensity, 48 h. Potency, µM (highest dose often 46.1 µM), hits mostly activators. 2.9% of 350,000 active. AID 624296; further: nearly all actives have a fitted effect of over 50% in size
ATXN2 expr inh – inhibitors of ATXN2 expression. 0.72% of 360,000 active. HEK-293 ATXN2-luciferase reporter, luminescence, 24 h. Potency, µM (top dose mostly 57 µM), usual class: inhibitors; further: nearly all actives have a fitted effect of over 55% in size
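qHTS (up to 57 uM final) was run with 24 h compound exposure of reporter cells at 37 °C. Each well was multiplexed: SteadyGlo luminescence measured ATXN2-luciferase expression after a fluorogenic Gly-Phe-AFC viability readout (25 uM final).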
SW480 rerep – induces DNA re-replication in SW480 colon adenocarcinoma cells | 1.8% of 340,000 active | Potency, µM (titrated, usually from 46.1 µM), most hits filed as activators | SW480 DNA re-replication, Hoechst DNA content imaging, 48 h; further: nearly all actives have a fitted effect of over 55% in size
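Hoechst fluorescence of nuclei (405 nm excitation, 500-530 nm emission) measured by plate-scanning imager after 48 hr compound exposure at 37 C; re-replication scored as increased number of nuclei with elevated intensity.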
PINK1 modulator – modulators of PINK1 expression. 0.2% of 410,000 active. Potency, µM (titrated, usually from 76.6 µM), usual class: activators. PINK1 immunofluorescence, high-content cytometry, 24 h; active means well fitted activation curve with a large enough effect; inconclusive means small, poorly fitted or top-dose-only effect; cell line not stated here; further: nearly all actives have a fitted effect of over 65% in size
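Decision-based qHTS: stable cells, 24 h exposure to five compound concentrations, CCCP as control. Fixed cells stained for PINK1 plus nuclear, mitochondrial and cell markers, cytometer read.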
Hits are given with their value; . = inactive; ? = inconclusive; / = no result given; ! = a repeat was not active; [ ] = remark or other dose. Unless noted, the call rests on the fitted dose curve; in most records, active means well fitted curve in the direction sought with a large enough effect; inconclusive means small, poorly fitted or top-dose-only effect, or another doubt; inactive means no such curve, though single readings can be large; an effect the other way counts as inactive or inconclusive.

SMILES	IL1B secr inh	S2 tox	MCF10A rereplic	ATXN2 expr inh	SW480 rerep	PINK1 modulator
O=c1[nH]c(/C=C\c2cccnc2)c([N+](=O)[O-])c(=O)[nH]1	.	.	?	.[11.3 µM]	.	.
COC(=O)C(=O)C/C(=N/Nc1ncnc2ccccc12)c1ccc(Cl)cc1	.	/	.	.	.	.
COCc1cc(C)n(CC(=O)NC(C)c2ccccc2)c(=O)c1C#N (configuration not stated)	.	.	.	.	.	.
CC(C)c1cc(N2CCN(C(=O)c3ccco3)CC2)n2c(nc3ccccc32)c1C#N	.	.	23µM	.	.	.
CC1Cc2cc(-c3csc(NC(=O)Cc4ccccc4)n3)ccc2N1S(C)(=O)=O (configuration not stated)	-84	?	.	?	.	/
Cc1cc(C)c(/C=C/c2onc(C)c2S(=O)(=O)N2CCC(C(=O)N(C)Cc3ccccc3)CC2)c(C)c1	/	/	/	/	/	.
O=C(CCl)Nc1c2c(nn1-c1ccccc1)CSC2	-96.5	?	?	?	?	.
Cn1c(N)c(C(=O)COC(=O)c2ccccc2C(=O)c2ccc(Cl)c([N+](=O)[O-])c2)c(=O)n(C)c1=O	-99	/	12µM	?	?	.
Cc1cc(C)c(S(=O)(=O)N2CCC(n3c(C(F)(F)F)nc4cccnc43)CC2)c(C)c1	/	.	/	.	/	.
COc1ccc(-[n+]2c(C)cc(/C=C3\Sc4ccccc4N3C)cc2C)cc1	-94	?	?	?	18µM	.
CC1=C(C#N)C(c2cccnc2)C2=C(CC(c3ccc(Cl)cc3)CC2=O)N1 (configuration not stated)	?	.	.	.	7.31µM	.
COc1ccc(CN2C(=O)C(CC(C)C)Nc3ncnc(N4CCN(c5ccccc5)CC4)c32)cc1 (configuration not stated)	-62!	.	.	.	?	.
Cc1ccc([C@H]2C[C@H](n3cc(-c4ccc(F)cc4)nn3)[C@@H](O)CN2C(=O)c2cccs2)cc1	-51	?	/	.	/	.
COc1ccc(CCNCC(O)Cn2c3ccccc3c3ccccc32)cc1OC (configuration not stated)	-55	?	9.2µM	?	.	.
CCOC(=O)c1c(S(=O)(=O)N2CCN(c3ccccc3OC)CC2)c(C)n(C)c1C	/	.	/	.	/	.
CN(C)/C=C/C(=O)c1ccc2noc(-c3cccc(F)c3)c2c1	.	?	?	/	.	.
CS(=O)(=O)c1cccc(NC(=O)C2CC2)c1	.	.	.	.	.	.
CC1CN(C(=O)N2CCC(C(=O)NCc3ccccc3F)CC2)c2cc(Cl)ccc2O1 (configuration not stated)	/	/	/	/	/	.
COc1ccc(S(=O)(=O)N(C(=O)c2ccncc2)c2ccc3oc4c(c3c2)CCCC4)cc1	.	?	3.3µM	.	?	?
CCOC(=O)c1c(NC(C)=O)sc2c(O)cccc12	.	/	.	/	.	/
CC1CCN(C(=O)c2ccc(NC3=C(Cl)C(=O)N(Cc4ccccc4)C3=O)cc2)CC1	-93.0	?	23.1µM	?	?	.
COc1ccc(OC)c(C2CC(=O)c3c([nH]c(C(=O)OC(C)C)c3C)C2)c1 (configuration not stated)	.	?	?	.	3.66µM	.
S=c1[nH]nc(-c2cc3c(s2)-c2ccccc2CC3)o1	.	/	?	.	8.2µM	.
CCOc1ccc(CNC(=O)c2ccc3c(c2)nc2n3CCCCC2)cc1	/	/	/	/	/	.
CCn1c2ccc(C)cc2c2nnc(NN)nc21	.	.	?	.	?	?
SMILES	IL1B secr inh	S2 tox	MCF10A rereplic	ATXN2 expr inh	SW480 rerep	PINK1 modulator
COC(=O)c1cc(NC(=O)Nc2cccc(Cl)c2)ccc1Cl	-97	.	.	?	.	.
CC1CCCCN1C(=O)Cn1c(SCC(=O)N(C)c2ccccc2)nc2ccccc21 (configuration not stated)	/	?	/	.	/	.
Cc1ccc(C(=O)N2C(CC(=O)Nc3ccc(Cl)cc3)C(=O)NC3CCCCC32)cc1 (configuration not stated)	.	.	.	.	23µM	.
c1ccc(CSc2nnc(C3CCNCC3)o2)cc1	/	.	/	.	/	.
COc1ccc(N2CCN(c3nc4ccc(C)cc4n4nnnc34)CC2)cc1	/	/	/	/	/	.
CCC(Oc1ccc(F)cc1)C(=O)Nc1nc(-c2ccc(F)cc2)ns1 (configuration not stated)	/	/	/	/	/	28µM
CCCC(/C=C/c1ccc(OC(C)=O)cc1)=C1/c2ccccc2C(=O)N1c1ccccc1	-63	/	?	.	?	.
CCCCN(Cc1ccccc1)S(=O)(=O)c1ccc2c(c1)CC(C)N2C(=O)CC (configuration not stated)	/	.	/	.	/	.
COc1ccccc1C(CNC(=O)CCNS(=O)(=O)c1ccc(Br)cc1)N1CCCC1 (configuration not stated)	.	.	.	.	6.5µM	.
Cc1ccc(COc2ccc(-c3nnco3)cc2)cc1	?	.	.	/	.	.
CCOC(=O)c1cc2c(ccn2C)n1CC(=O)N(Cc1ccccc1)c1ccccc1	-72	?	?	.	?	.
COc1cccc(-c2nn(C)c3sc(C(=O)NCc4ccc(OC)cc4OC)cc23)c1	/	.	/	.	/	.
CCCCOC(=O)Nc1ccc(C(N)=O)cc1	.	.	.	.	.	.
OC(c1cc(-c2ccc(Cl)cc2)nc2ccccc12)C1CCCCN1 (configuration not stated)	-78	?	.	/	?	.
Cc1ccc2c(c1)c(N=NC(N)=S)c(O)n2Cc1ccccc1	.	?	.	.	.	.
O=S(=O)(c1cc(F)ccc1F)N1CCN(c2ccccn2)CC1	.	.	.	.	?	.
CC12COC3(C(=O)Nc4ccc(F)cc4)CC1CCC32C (configuration not stated)	.	.	.	.	.	.
Cc1cc(C)cc(N2C(=O)CSC23C(=O)N(CC(=O)NCCc2ccccc2)c2ccccc23)c1 (configuration not stated)	/	.	/	.	/	.
CCCCCCN1C[C@H](n2cc(-c3ccc(F)cc3)nn2)[C@@H](O)C[C@@H]1c1ccc(Cl)cc1	-104	/	/	32µM	/	.
CC(C)(CN1CCNCC1)NS(=O)(=O)c1ccc(Cl)cc1	.	.	11.6µM	?	.	.
Cc1cc(Nc2ccc(Cl)cc2)n(-c2cccc(Cl)c2)n1	.	.	25.9µM	.	?	?
NS(=O)(=O)c1ccc(CCNC(=O)Cn2c(=O)c3cccn3c3cccnc32)cc1	.	.	.	.	.	.
COc1ccc(C)cc1S(=O)(=O)N1CCN(C(=O)c2ncoc2-c2ccc(F)cc2)CC1	.	.	.	.	.	.
CN1CCN(S(=O)(=O)c2cccc(C(=O)N(Cc3nnc(-c4ccc(Cl)cc4)o3)C3CC3)c2)CC1	?	?	.	.	6.5µM	.
N#C/C(=C1/C(=O)Nc2ccc(Br)cc21)c1ccccn1	-62	.	.	.	.	.
CC(=O)Nc1ccc(/C=C2\Sc3ccccc3C2=O)cc1	.	.	.	.	.[9.22 µM]	.
O=C(Cc1ccc(F)cc1)N1CCN(c2ccc([N+](=O)[O-])cc2)CC1	.	.	.	/	.	.
Cn1cc(S(=O)(=O)N2CCCCCC2)cc1C(=O)N1CCN(c2cccc(Cl)c2)CC1	/	?	/	.	/	.

High-throughput results as filed in PubChem.
